Assay [1] can be described thus: NCI Yeast Anticancer Drug Screen. Data for the rad50 strain (AID 155).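 Further: 0% = growth of vehicle-only cultures of the same strain.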 The note with it: S. cerevisiae rad50 strain growth inhibition, hits give high values. Summed up:
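Genetically altered yeast (DNA repair pathway); compound treatment; growth inhibition vs vehicle ctrl.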

Assay [2] in a line: NCI Yeast Anticancer Drug Screen. Data for the mec2-1 strain (AID 157). As to conditions: S. cerevisiae mec2-1 strain, hits give high values. The method in brief:
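Test agents were screened against the mec2-1 yeast strain, with defined DNA repair or cell cycle alteration. Growth was scored as inhibition against vehicle-only controls.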

The nature of assay [3]: NCI Yeast Anticancer Drug Screen. Data for the sgs1 mgt1 strain (AID 161).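 Further: 0% = growth of cultures given vehicle only.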 The note with it: S. cerevisiae sgs1 mgt1 strain, hits give high values. The method in brief:
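Genetically altered yeast, compound exposure, growth inhibition relative to vehicle.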

Assay [4] can be described thus: NCI Yeast Anticancer Drug Screen. Data for the cln2 rad14 strain (AID 165).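 Further: 0% = growth equal to vehicle treated cultures.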 As to conditions: S. cerevisiae cln2 rad14 strain, hits give high values. Summed up: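 Growth of compound-exposed yeast (cln2 rad14 genotype) measured and expressed as inhibition relative to vehicle.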
The nature of assay [5]: NCI Yeast Anticancer Drug Screen. Data for the bub3 strain (AID 167). As to conditions: S. cerevisiae bub3 mutant strain, hits give high values. The method in brief: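 Yeast carrying a defined mutation is treated with each compound, and growth is compared with that of vehicle-exposed cells to give inhibition.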
Assay [6] is described as follows: NCI Yeast Anticancer Drug Screen. Data for the mlh1 rad18 strain (AID 175). As to conditions: S. cerevisiae mlh1 rad18 strain growth inhibition, hits give high values. The method in brief: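 In this whole-cell yeast screen, a strain with altered DNA damage repair is challenged with compound, and its growth is measured against matched vehicle-treated controls.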
[7] abbreviates: at 5.0 µM (retest, dose inferred, filed as 0.5).
Setting [8] is: at 50.0 µM (retest, dose inferred, filed as 5.0).

The panel holds about 79,000 compounds, 15% with a hit somewhere; the sample as a whole holds those more often. A number with no mark means an inactive call. Active and inactive are the calls of the source. No stated cut-off is given here; in the data, active means growth inhibition above about 70%; inactive means the rest.

Turning to `Nc1ccc(C(=O)Nc2ccc(C(=O)Nc3ccc(/C=C/c4ccc(NC(=O)c5ccc(N)cc5)cc4S(=O)(=O)O)c(S(=O)(=O)O)c3)cc2)cc1`, the growth inhibition is -2% in assay [1] (setting [7]); 87% (active) in assay [1] (setting [8]); 68.5% in assay [1] (at 50.0 µM); -21% in assay [2] (setting [7]); 76% (active) in assay [2] (setting [8]); 72.8% (active) in assay [2] (at 50.0 µM). Also, the growth inhibition is 3% in assay [3] (setting [7]); 78% (active) in assay [3] (setting [8]); 69.3% in assay [3] (at 50.0 µM); 16% in assay [4] (setting [7]); 39% in assay [4] (setting [8]); 18.3% in assay [4] (at 50.0 µM). Further, the growth inhibition in assay [5] (setting [7]) is -15%; in assay [5] (setting [8]), 82% (active); in assay [5] (at 50.0 µM), 70.4% (active); in assay [6] (setting [7]) it was -15%; in assay [6] (setting [8]) it was 61%; in assay [6] (at 50.0 µM), 74.2% (active).

With `CCCCCCCCCCCCCCCC(=O)N1CC[N+](C)(CC2=CC3(Cl)C(Cl)=C(Cl)C2(Cl)C3(Cl)Cl)CC1` (stereo not drawn), the growth inhibition is 99% (active) in assay [1] (setting [7]); 99% (active) in assay [1] (setting [8]); 98.8% (active) in assay [1] (at 50.0 µM); 99% (active) in assay [2] (setting [7]); 99% (active) in assay [2] (setting [8]); 99.2% (active) in assay [2] (at 50.0 µM). Besides, the growth inhibition was 98% (active) in assay [3] (setting [7]); 99% (active) in assay [3] (setting [8]); 99.2% (active) in assay [3] (at 50.0 µM); 96% (active) in assay [4] (setting [7]); 98% (active) in assay [4] (setting [8]); 98.5% (active) in assay [4] (at 50.0 µM). Also, the growth inhibition in assay [5] (setting [7]) was 99% (active); in assay [5] (setting [8]), 99% (active); in assay [5] (at 50.0 µM) it was 98.8% (active); in assay [6] (setting [7]), 99% (active); in assay [6] (setting [8]), 99% (active); in assay [6] (at 50.0 µM) it was 98.7% (active).

For `CC1C/C(=N\N(C)C)C(C#N)(C#N)C1(C#N)C#N` (stereo not drawn), the growth inhibition in assay [1] (setting [7]) is 30%; in assay [1] (setting [8]), 99% (active); in assay [1] (at 50.0 µM) it was 81% (active); in assay [2] (setting [7]) it was 45%; in assay [2] (setting [8]), 99% (active); in assay [2] (at 50.0 µM), 81.1% (active). Further, the growth inhibition is 26% in assay [3] (setting [7]); 97% (active) in assay [3] (setting [8]); 66.5% in assay [3] (at 50.0 µM); 27% in assay [4] (setting [7]); 79% (active) in assay [4] (setting [8]); 37.8% in assay [4] (at 50.0 µM). Moreover, the growth inhibition in assay [5] (setting [7]) is 47%; in assay [5] (setting [8]), 99% (active); in assay [5] (at 50.0 µM) it was 62.2%; in assay [6] (setting [7]) it was 59%; in assay [6] (setting [8]), 99% (active); in assay [6] (at 50.0 µM), 92% (active).

For the compound `CC(CCC(=O)O)(Nc1ccc([N+](=O)[O-])cc1[N+](=O)[O-])C(=O)O` (stereo not drawn), the growth inhibition in assay [1] (setting [7]) was 51%; in assay [1] (setting [8]) it was 99% (active); in assay [1] (at 50.0 µM), 99.2% (active); in assay [2] (setting [7]), 41%; in assay [2] (setting [8]) it was 100% (active); in assay [2] (at 50.0 µM), 99.6% (active). Further, the growth inhibition is 52% in assay [3] (setting [7]); 99% (active) in assay [3] (setting [8]); 99.1% (active) in assay [3] (at 50.0 µM); 18% in assay [4] (setting [7]); 100% (active) in assay [4] (setting [8]); 91.9% (active) in assay [4] (at 50.0 µM). Moreover, the growth inhibition was 34% in assay [5] (setting [7]); 100% (active) in assay [5] (setting [8]); 98.8% (active) in assay [5] (at 50.0 µM); 57% in assay [6] (setting [7]); 100% (active) in assay [6] (setting [8]); 98.8% (active) in assay [6] (at 50.0 µM).

On to `O=C1C(=O)c2cc(Br)cc([N+](=O)[O-])c2-c2ccc(Br)cc21`, for which the growth inhibition in assay [1] (setting [7]) was 68%; in assay [1] (setting [8]), 96% (active); in assay [1] (at 50.0 µM), 95.5% (active); in assay [2] (setting [7]) it was 52%; in assay [2] (setting [8]), 96% (active); in assay [2] (at 50.0 µM), 98.3% (active). For the same compound, the growth inhibition in assay [3] (setting [7]) is 83% (active); in assay [3] (setting [8]) it was 93% (active); in assay [3] (at 50.0 µM), 97.1% (active); in assay [4] (setting [7]), 21%; in assay [4] (setting [8]), 92% (active); in assay [4] (at 50.0 µM) it was 96.6% (active). In addition, the growth inhibition is 38% in assay [5] (setting [7]); 94% (active) in assay [5] (setting [8]); 98.3% (active) in assay [5] (at 50.0 µM); 89% (active) in assay [6] (setting [7]); 97% (active) in assay [6] (setting [8]); 98.4% (active) in assay [6] (at 50.0 µM).

Regarding `COc1ccc(/C=C/c2ccnnc2)c(OC)c1OC`, the growth inhibition in assay [1] (setting [7]) was -7%; in assay [1] (setting [8]) it was 6%; in assay [1] (at 50.0 µM), 53.2%; in assay [2] (setting [7]) it was -3%; in assay [2] (setting [8]), 8%; in assay [2] (at 50.0 µM), 79.5% (active). The growth inhibition in assay [3] (setting [7]) is -6%; in assay [3] (setting [8]), 5%; in assay [3] (at 50.0 µM) it was 28.6%; in assay [4] (setting [7]) it was -4%; in assay [4] (setting [8]) it was 39%; in assay [4] (at 50.0 µM) it was 52.8%. Further, the growth inhibition in assay [5] (setting [7]) was -5%; in assay [5] (setting [8]), 15%; in assay [5] (at 50.0 µM), 39.3%; in assay [6] (setting [7]) it was -6%; in assay [6] (setting [8]), 2%; in assay [6] (at 50.0 µM), 93.7% (active).

The record behind these values is PubChem BioAssay (NCI).
